# According to PubChem BioAssay (Tox21):
# Values joined by “and” are separate entries in the source; they are usually repeats but may differ in a detail not shown here. Equal values may be shown once. Results filed as inconclusive are left out. A call without a number means that no potency is given here. The source holds several records for some structures; these can differ, active in one and inactive in another. Active and inactive are the calls of the source. Unless noted, calls follow the shape of the dose curve; as a rule, active = well fitted curve in the direction sought with a large enough effect in the repeat runs; inconclusive = weak or mixed curves; inactive = no such curve, though single readings can be large; an effect the other way counts as inactive or inconclusive.
# Experiments:
# [1] = qHTS assay to identify small molecule antagonists of the glucocorticoid receptor (GR) signaling pathway - cell viability counter screen (AID 720693); also: nearly all actives have a fitted effect of over 55% in size
# [2] = qHTS assay for identifying genotoxic compounds that show differential cytotoxicity against isogenic chicken DT40 cell lines with known DNA damage response pathways - wild type cell line (AID 743012); also: nearly all actives have a fitted effect of over 60% in size; also: potency is read from the fitted curve at half-maximal effect
# In short: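 Wild-type DT40 cells (300/well) exposed to compounds for 40 hours at 37 C/5% CO2. Viability read by CellTiter-Glo luminescence after 30 min at room temperature.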
# [3] = qHTS assay for identifying genotoxic compounds that show differential cytotoxicity against isogenic chicken DT40 cell lines with known DNA damage response pathways - Rev3 mutant cell line (AID 743014); also: nearly all actives have a fitted effect of over 55% in size; also: potency is read from the fitted curve at half-maximal effect
# [4] = qHTS assay for identifying genotoxic compounds that show differential cytotoxicity against isogenic chicken DT40 cell lines with known DNA damage response pathways - Rad54/Ku70 mutant cell line (AID 743015); also: nearly all actives have a fitted effect of over 60% in size; also: potency is read from the fitted curve at half-maximal effect
# [5] = qHTS assay to identify small molecule antagonists of the androgen receptor (AR) signaling pathway - cell viability counter screen (AID 743033; also: nearly all actives have a fitted effect of over 45% in size)
# [6] = target: Androgen receptor (Homo sapiens) (UniProt P10275); test: qHTS assay to identify small molecule antagonists of the androgen receptor (AR) signaling pathway (AID 743035; active = well fitted inhibition curve with a large enough effect in the signal ratio in the repeat runs, not every such curve was filed as active; the % refers to the signal ratio)
# Androgen receptor (Homo sapiens), sequence (P10275 whole entry, looked up): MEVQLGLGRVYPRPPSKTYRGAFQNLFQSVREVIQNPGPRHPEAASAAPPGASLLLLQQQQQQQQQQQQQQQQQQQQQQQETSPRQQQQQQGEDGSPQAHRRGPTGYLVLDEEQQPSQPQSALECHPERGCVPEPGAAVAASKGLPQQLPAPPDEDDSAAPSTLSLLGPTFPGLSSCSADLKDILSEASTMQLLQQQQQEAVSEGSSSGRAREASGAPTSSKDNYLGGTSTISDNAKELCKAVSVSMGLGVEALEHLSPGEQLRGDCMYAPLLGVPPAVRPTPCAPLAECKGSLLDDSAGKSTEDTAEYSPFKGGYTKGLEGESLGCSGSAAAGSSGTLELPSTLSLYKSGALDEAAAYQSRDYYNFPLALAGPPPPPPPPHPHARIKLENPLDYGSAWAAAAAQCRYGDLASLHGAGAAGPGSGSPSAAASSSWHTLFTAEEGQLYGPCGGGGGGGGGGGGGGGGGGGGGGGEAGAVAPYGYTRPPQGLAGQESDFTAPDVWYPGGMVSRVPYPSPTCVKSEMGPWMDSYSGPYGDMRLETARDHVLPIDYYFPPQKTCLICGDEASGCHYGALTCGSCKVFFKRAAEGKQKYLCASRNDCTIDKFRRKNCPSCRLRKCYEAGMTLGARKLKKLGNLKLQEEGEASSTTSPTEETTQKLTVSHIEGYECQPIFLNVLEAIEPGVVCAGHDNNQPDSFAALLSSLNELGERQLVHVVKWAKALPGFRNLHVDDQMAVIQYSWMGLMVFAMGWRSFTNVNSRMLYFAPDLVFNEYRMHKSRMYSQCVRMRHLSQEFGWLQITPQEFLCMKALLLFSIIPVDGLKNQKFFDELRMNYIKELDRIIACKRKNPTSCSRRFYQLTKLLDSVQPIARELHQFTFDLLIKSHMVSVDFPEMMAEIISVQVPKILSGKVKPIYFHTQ
# In short: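 HEK293 cells stably carrying UAS-beta-lactamase reporter, 2,000/well, given compounds plus R1881 agonist and incubated 16 h at 37C. LiveBLAzer B/G FRET substrate then added for 2 h at room temperature before fluorescence reading.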
# [7] = target: Androgen receptor (Homo sapiens) (UniProt P10275); test: qHTS assay to identify small molecule agonists of the androgen receptor (AR) signaling pathway (AID 743036; active = well fitted activation curve with a large enough effect in the signal ratio in the repeat runs, with a control signal flat, not every such curve was filed as active; the % refers to the signal ratio)
# In short: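 Screening used 2,000 AR-bla HEK293 cells per well, treated 16 h at 37C with test compounds in DMSO alongside positive and DMSO-only controls; beta-lactamase activity was then read by LiveBLAzer B/G FRET fluorescence after 2 h at room temperature.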
# [8] = target: Androgen receptor (Homo sapiens) (UniProt P10275); test: qHTS assay to identify small molecule agonists of the androgen receptor (AR) signaling pathway using the MDA cell line (AID 743040; also: nearly all actives have a fitted effect of over 20% in size)
# In short: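 Cells plated, 5 h at 37C/0% CO2; compound or DMSO pinned; 16 h at 37C; ONE-Glo added; luminescence measured after 30 min at room temperature. Reporter line: MDA-kb2 with MMTV-luciferase responsive to AR and GR.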
# [9] = qHTS assay to identify small molecule antagonists of the androgen receptor (AR) signaling pathway using the MDA cell line - cell viability counter screen (AID 743041; also: nearly all actives have a fitted effect of over 45% in size)
# In short: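 Cells were plated at 3,000 per well and left 5 h. Compounds in DMSO were then pinned in, followed by R1881. After 16 h at 37C, CellTiter-Fluor fluorescence gave viability.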
# [10] = target: Androgen receptor (Homo sapiens) (UniProt P10275); test: qHTS assay to identify small molecule antagonists of the androgen receptor (AR) signaling pathway using the MDA cell line (AID 743042; also: nearly all actives have a fitted effect of over 55% in size)
# In short: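 Antagonist mode: compounds plus R1881 agonist added to MDA-kb2 AR-luc cells, incubated 16 h at 37C. Luciferase reporter luminescence quantified, with multiplexed CellTiter-Fluor readout for cell viability.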
# [11] = qHTS assay to identify small molecule antagonists of the thyroid receptor (TR) signaling pathway - cell viability counter screen (AID 743064); also: nearly all actives have a fitted effect of over 50% in size
# In short: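 Viability of T3-stimulated (1 nM final) GH3.TRE-Luc cells is measured by CellTiter-Fluor fluorescence after 23.5 h compound exposure at 37 °C plus 30 min reagent incubation.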
# [12] = qHTS assay to identify small molecule antagonists of the thyroid receptor (TR) signaling pathway (AID 743065); also: series mostly up to about 70 µM; nearly all actives have a fitted effect of over 55% in size
# In short: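 Antagonism measured as loss of luciferase signal in GH3 cells stably carrying a TRE-luciferase reporter, co-treated with compound and T3 (1 nM final) for 23.5 h at 37 C. Viability was read in the same well by CellTiter-Fluor.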
# [13] = tested on: thyroid hormone receptor (rat, GH3 cells); test: qHTS assay to identify small molecule agonists of the thyroid receptor (TR) signaling pathway (AID 743066; calls by dose curve)
# [14] = target: Estrogen receptor (Homo sapiens) (UniProt P03372); test: qHTS assay to identify small molecule antagonists of the estrogen receptor alpha (ER-alpha) signaling pathway (AID 743069; active = well fitted curve in the direction sought with a large enough effect in the signal ratio in the repeat runs, not every such curve was filed as active; the % refers to the signal ratio)
# Estrogen receptor (Homo sapiens), sequence (P03372 whole entry, looked up): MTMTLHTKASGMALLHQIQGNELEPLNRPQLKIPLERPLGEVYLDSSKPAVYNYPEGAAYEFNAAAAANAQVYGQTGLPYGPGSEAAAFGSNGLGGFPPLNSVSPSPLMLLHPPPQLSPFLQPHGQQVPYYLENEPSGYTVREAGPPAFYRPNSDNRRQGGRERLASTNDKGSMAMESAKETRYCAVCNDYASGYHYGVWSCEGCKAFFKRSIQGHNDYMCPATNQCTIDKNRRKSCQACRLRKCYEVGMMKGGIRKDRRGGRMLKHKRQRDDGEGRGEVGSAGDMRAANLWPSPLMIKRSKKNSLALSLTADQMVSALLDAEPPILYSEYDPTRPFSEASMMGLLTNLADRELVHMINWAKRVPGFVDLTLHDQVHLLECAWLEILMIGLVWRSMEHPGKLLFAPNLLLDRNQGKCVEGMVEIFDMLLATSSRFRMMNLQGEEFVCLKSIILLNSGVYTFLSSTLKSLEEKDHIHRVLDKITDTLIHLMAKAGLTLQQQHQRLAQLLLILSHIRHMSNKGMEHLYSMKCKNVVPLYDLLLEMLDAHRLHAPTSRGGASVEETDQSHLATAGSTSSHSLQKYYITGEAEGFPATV
# In short: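 ER-alpha-UAS-bla GripTite HEK293 line; 2% charcoal-stripped FBS overnight; plated, 4 hr 37C/5% CO2; cpd in DMSO + 17beta-estradiol, 18 hr 37C; LiveBLAzer B/G FRET substrate 2 hr RT; fluorescence intensity.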
# [15] = qHTS assay to identify small molecule antagonists of the estrogen receptor alpha (ER-alpha) signaling pathway - cell viability counter screen (AID 743074; calls by dose curve;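 also: HEK293 cells carrying ER-alpha-UAS-bla reporter stimulated with 17beta-estradiol; nearly all actives have a fitted effect of over 45% in size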)
# [16] = target: Estrogen receptor (Homo sapiens) (UniProt P03372); test: qHTS assay to identify small molecule agonists of the estrogen receptor alpha (ER-alpha) signaling pathway (AID 743075; calls by dose curve;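 also: HEK293 GripTite cells with ER-alpha and UAS-driven beta-lactamase reporter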)
# [17] = target: Estrogen receptor (Homo sapiens) (UniProt P03372); test: qHTS assay to identify small molecule agonists of the estrogen receptor alpha (ER-alpha) signaling pathway using the BG1 cell line (AID 743079); also: nearly all actives have a fitted effect of over 20% in size; also: potency is read from the fitted curve at half-maximal effect
# [18] = qHTS assay to identify small molecule antagonists of the estrogen receptor alpha (ER-alpha) signaling pathway using the BG1 cell line (AID 743080; calls by dose curve;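 also: BG1 cells stimulated with 17beta-estradiol alongside compound; series mostly up to about 70 µM; nearly all actives have a fitted effect of over 25% in size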)
# In short: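 Readout is ONE-Glo luminescence, taken 30 min at room temperature after reagent addition, preceded by a CellTiter-Fluor viability read; BG1-Luc-4E2 cells had received compound and 17beta-estradiol for 21.5 h at 37 C.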
# [19] = qHTS assay to identify small molecule antagonists of the estrogen receptor alpha (ER-alpha) signaling pathway using the BG1 cell line - cell viability counter screen (AID 743081);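 also: compound given together with 17beta-estradiol as the ER stimulus; series mostly up to about 70 µM; nearly all actives have a fitted effect of over 45% in size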
# Aromatase (Homo sapiens) = Aromatase (Homo sapiens) (UniProt P11511); test: qHTS assay to identify aromatase inhibitors (AID 743083)
# Aromatase (Homo sapiens), sequence (P11511 whole entry, looked up): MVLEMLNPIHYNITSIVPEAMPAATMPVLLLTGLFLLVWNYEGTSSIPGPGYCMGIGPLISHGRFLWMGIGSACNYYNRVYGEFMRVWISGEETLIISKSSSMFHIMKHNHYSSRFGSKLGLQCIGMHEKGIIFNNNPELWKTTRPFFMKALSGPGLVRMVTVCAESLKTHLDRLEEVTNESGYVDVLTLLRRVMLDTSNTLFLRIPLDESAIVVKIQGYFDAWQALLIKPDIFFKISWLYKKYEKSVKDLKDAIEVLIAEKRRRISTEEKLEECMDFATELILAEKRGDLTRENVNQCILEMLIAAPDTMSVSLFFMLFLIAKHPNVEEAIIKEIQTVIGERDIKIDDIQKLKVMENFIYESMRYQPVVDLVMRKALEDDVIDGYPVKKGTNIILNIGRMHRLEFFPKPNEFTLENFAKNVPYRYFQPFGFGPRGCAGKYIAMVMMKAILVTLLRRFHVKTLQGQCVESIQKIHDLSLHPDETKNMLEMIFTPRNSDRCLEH
Compound,Potency [1],Potency [2],Potency [3],Potency [4],Potency [5],outcome [6],outcome [7],outcome [8],Potency [9],outcome [10],Potency [11],Potency [12],outcome [13],Potency [14],Potency [15],Potency [16],Potency [17],Potency [18],Potency [19],Potency (Aromatase (Homo sapiens))
Cc1cc(=O)[nH]c(C(C)C)n1,inactive,inactive,inactive,inactive,inactive,inactive,inactive,inactive,inactive,inactive,inactive,inactive,inactive,inactive,inactive,inactive,inactive,inactive,inactive,inactive
CCCCNC(N)=O,inactive,inactive,inactive,inactive,inactive,,,,inactive,,inactive,inactive,inactive,,inactive,,,,inactive,inactive
OC[C@@H](O)[C@H](O)[C@H](O)[C@@H](O)CO,inactive,inactive,inactive,inactive,inactive,,,,inactive,,inactive,inactive,inactive,inactive,inactive,inactive,inactive,inactive,inactive,inactive
C=C(C)C(=O)OCCCCCC,inactive,inactive,inactive,inactive,inactive,,,,inactive,,inactive,inactive,inactive,inactive,inactive,inactive,inactive,inactive,inactive,inactive
O=C(O)c1ccc([N+](=O)[O-])cc1,inactive,inactive,inactive,inactive,inactive,,,,inactive,,inactive,inactive,inactive,,inactive,,,,inactive,inactive
CNC[C@H](O)[C@@H](O)[C@H](O)[C@H](O)CO,inactive,inactive,inactive,inactive,inactive,,,,inactive,,inactive,inactive,inactive,,inactive,,,,inactive,
Clc1cc(Cl)c(Cl)cc1Cl,inactive,inactive,inactive,inactive,inactive,,,,inactive,,inactive,inactive,inactive,inactive,inactive,inactive,62.1 µM (active) and inactive,inactive,inactive,inactive
C=C(C#N)C(=O)OCC,inactive,inactive and 43.3 µM (active),inactive and 43.3 µM (active),inactive and 24.3 µM (active),inactive,,,,inactive,,inactive,inactive,inactive,,inactive,,,,inactive,inactive
Oc1ccc2ccccc2c1,inactive,inactive,inactive,inactive,inactive,,inactive,inactive,inactive,inactive,inactive,,,,inactive,,,,inactive,inactive
Cc1ccc(C(=O)O)o1,inactive,inactive,inactive,inactive,inactive,,,,inactive,,inactive,inactive,inactive,,inactive,,,,inactive,inactive
OCCOCCOCCOCCO,inactive,inactive,inactive,inactive,inactive,,,,inactive,,inactive,inactive,inactive,inactive,inactive,inactive,inactive,inactive,inactive,inactive
CC(C)(N=C=O)c1cccc(C(C)(C)N=C=O)c1,inactive,inactive,inactive,inactive,inactive,,,,inactive,,inactive,inactive,inactive,,inactive,,,,inactive,inactive
CCCCC(CC)COC(=O)CCCCCCCC(=O)OCC(CC)CCCC (stereo not given),inactive,inactive,inactive,inactive,inactive,,,,inactive,,inactive,inactive,inactive,,inactive,,,,inactive,
CCc1ccccc1O,inactive,inactive,inactive,inactive,inactive,,,,inactive,,inactive,inactive,inactive,inactive,,inactive,inactive,inactive,inactive,inactive
CC(C)(CO)COC(=O)C(C)(C)CO,inactive,inactive,inactive,inactive,inactive,inactive,inactive,inactive,inactive,inactive,inactive,inactive,inactive,inactive,inactive,inactive,inactive,inactive,inactive,inactive
OC[C@@H](O)[C@@H](O)[C@H](O)[C@@H](O)CO,inactive,inactive,inactive,inactive,inactive,,,,inactive,,inactive,inactive,inactive,inactive,inactive,inactive,inactive,inactive,inactive,inactive
